Among all 140,000 compounds or so, about 2,100 (1.5%) were called active. Rule as the data show it: active = protection mostly above about 24% (no sharp cut-off); inactive = mostly below about 26%. The full list was thinned out, with actives kept by preference.
Assay: blockers of measles virus-induced cell death – single point, MLSMR library, absorbance, measles RdRp inhibitor project, primary screen (AID 841)
Settings: Measles virus-infected cells, CPE protection, at 4 µM, stronger effect = higher value

Row | Compound | protection (pct of control)
1 | CN1CCN(S(=O)(=O)c2ccc(NC(=O)C3CCCO3)cc2)CC1 (stereo not given) | 28.4% (active)
2 | O=C(CN1C(=O)/C(=C\c2ccccc2F)SC1=S)Nc1nc2ccccc2s1 | 6.1% (inactive)
3 | CCOC(=O)c1c(-c2ccccc2)csc1NC(=S)NC(=O)c1ccccc1 | 9.01% (inactive)
4 | CCCCCOC(=O)NCCOC(=O)Nc1ccc(C(=O)OCC)cc1 | 3.01% (inactive)
5 | Cc1ccc(NC(=S)N2CCN(c3ncccn3)CC2)cc1C | 12.6% (inactive)
6 | CCOC(=O)c1sc(NC(=O)COc2ncnc3ccccc23)c(C(=O)OCC)c1C | 23.3% (inactive)
7 | NC(=O)Cc1ccc2sc(-c3ccccc3)nc2c1 | 30.1% (inactive)
8 | COc1ccc(S(=O)(=O)NC(C)C)cc1C(=O)NC1CCCCC1 | 6.76% (inactive)
9 | O=C(CSc1nc2c(cnn2-c2ccc(F)cc2)c(=O)[nH]1)N1CCCCCC1 | 6.65% (inactive)
10 | O=C1CC(c2cccc(F)c2)C2=C(CCCC2=O)N1 (stereo not given) | 11.2% (inactive)
11 | Cc1n[nH]c(=S)n1/N=C/c1ccc(Br)o1 | 7.57% (inactive)
12 | COC(=O)Cc1ccc(OCC(=O)Nc2ccc(OC(F)(F)F)cc2)cc1 | 9.11% (inactive)
13 | COc1ccc(CNC(=O)CN(Cc2ccc(Cl)cc2)S(C)(=O)=O)cc1 | 24.2% (inactive)
14 | CCCc1cc(=O)n2[nH]c(SCc3ccccc3)nc2n1 | 90% (active)
15 | Cc1cccc(-n2c(SCC(N)=O)nc3c(c2=O)C2(CCCCC2)Cc2ccccc2-3)c1 | 29.9% (active)
16 | Cc1ccc(Cl)cc1-c1ccc(/C=N/n2cnnc2)o1 | 70.5% (active)
17 | O=[N+]([O-])c1ccc(NCCCO)c(C(F)(F)F)c1 | 10.7% (inactive)
18 | CCOC(=O)CNC(=O)/C=C/c1c(Cl)cccc1Cl | 1.29% (inactive)
19 | Cc1cccc(C(=O)NC(=S)N2CCN(c3ccc([N+](=O)[O-])cc3)CC2)c1 | 6.39% (inactive)
20 | CCc1cc(C(=O)OC)c(NC(=O)CC2Sc3ccc(C(F)(F)F)cc3NC2=O)s1 (stereo not given) | 11.3% (inactive)
21 | Cc1ccccc1Cn1nc(C)c(NC(=O)C(F)(F)F)c1C | 2.3% (inactive)
22 | Cc1ccccc1C(OCC(O)CN1CCCCC1CCO)c1ccccc1 (stereo not given) | 4.74% (inactive)
23 | O=C(Nc1cccc(NC(=O)N2CCN(c3ccccc3)CC2)c1)N1CCN(c2ccccc2)CC1 | 27.8% (inactive)
24 | CC(=O)Nc1ccc(NC(=O)c2sc3nc4c(c(-c5ccc(C)cc5)c3c2N)CCC4)cc1 | 9.68% (inactive)
25 | COc1ccccc1CC(=O)Nc1ccc([N+](=O)[O-])cc1OC | 14.5% (inactive)

Reference: PubChem BioAssay AID841 (Emory University Molecular Libraries Screening Center, 2007)
